Assay results: PubChem BioAssay AID488966 (Southern Research Specialized Biocontainment Screening …, 2010)
Several values for one entry are separate records, joined by “and”; a condition that tells them apart may be missing. Equal values may be shown once. Out of some 340,000 compounds screened, about 55 (0.02%) were called active.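 How the source made its calls: active means phage lysis inhibition, versus mean bacterial control, above a set limit; inconclusive means no clear call, values can overlap the other calls; inactive means the rest.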 The list is a sample of the results. Measured potencies and affinities stand elsewhere.

Assay: protection from phage-mediated lysis, alamar blue read-out – E. coli UTI89, K1F phage, bacterial capsule biogenesis inhibitors (AID 488966);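 further: capsule biogenesis inhibitors block K1F phage lysis so surviving cells raise fluorescence; higher fluorescence means more inhibition of phage lysis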
Details: 2 h; inhibition: at 100 µM, stronger effect = higher value unless noted; series mostly up to 300 µM

inhibition, inactive:
Cc1cc(C)c2sc(NNC(=O)C3COc4ccccc4O3)nc2c1 (configuration not stated) 3.07%, COc1ccc2nc(NC(C)=O)sc2c1 0.03%, COc1cc(CCC(=O)NCC2CCCO2)cc(OC)c1OC (configuration not stated) 0.13%, Cc1ccc(C(=O)ONc2ccc(N=NC(=O)c3ccccc3O)cc2)cc1 -1.4%, CCS(=O)(=O)C1=NN2C(=N)/C(=C\c3ccc(SCc4ccco4)o3)C(=O)N=C2S1 -0.03%, CCOC(=O)C(Cc1ccc(O)cc1)NC(=O)CNC(=O)C(CC(C)C)NC(=O)OC(C)(C)C (configuration not stated) 4.94%, C/C(=N\NC(=S)NCCc1ccccc1)c1ccc(C#N)cc1 0.17%, CC(C)Oc1ccc(C2c3c(oc4ccccc4c3=O)C(=O)N2CCCN2CCOCC2)cc1 (configuration not stated) 7.09%, COc1ccc(-c2c(C)oc3c(CN4CCOCC4)c(O)ccc3c2=O)cc1 0.06%, CC(C)/C=C1\CCc2c([nH]c3ccccc23)C1=O 0%, Cc1ccccc1NC(=O)CCN1CCN(C)CC1 -0.19%, CN(C)S(=O)(=O)c1ccc(C(=O)N(c2ccccn2)c2ccccn2)cc1 0.22%, Cc1c(NC(=S)NC(=O)c2cccc([N+](=O)[O-])c2)c(=O)n(-c2ccccc2)n1C -0.17%, CCCCCCn1c(N2CCN(c3cccc(Cl)c3)CC2)nc2c1c(=O)[nH]c(=O)n2C -0.58%, C[C@H](CO)N1C[C@H](C)[C@@H](CN(C)Cc2ccc(C(=O)O)cc2)Oc2c(NS(=O)(=O)c3ccccc3)cccc2C1=O 0.71%, Cc1ccc(NC(=O)CN(C)C(=O)Cn2nnc(-c3ccccc3C)n2)cc1 -2.28%, N=C(N)c1ccccc1 3.36% and 4.08%, CC1=C(C(=O)OCC(C)C)C23C(=O)c4ccccc4C2(O1)OC(N)=C3C#N (configuration not stated) 0.06%, COc1cc2cc(C(=O)NCCc3ccccc3)[nH]c2cc1OC -0.295% [at 50 µM, stronger effect = higher value], CCOC(=O)C1CCCN(c2c(NCCCN(C)Cc3ccccc3)c(=O)c2=O)C1 (configuration not stated) 2.34%, O=C(COc1ccc2c(-c3ccccc3)cc(=O)oc2c1)NCCCn1ccnc1 -2.78%, CCSc1ccccc1C(=O)Nc1ccc([N+](=O)[O-])cc1OC -0.1%, COc1ccc(C2=CSC3=C(C(=O)c4cccc(S(=O)(=O)N(C)C)c4)CCN23)cc1 0.33%, N=C1/C(=C\c2ccc(SCc3ccco3)o2)C(=O)N=C2SC=NN12, Cc1ccccc1CN1CCN(CCCc2ccccc2)C(CCO)C1 (configuration not stated) 0.26%, Cc1cc2oc3c(c(=O)c2cc1C)C(c1ccc(C(C)C)cc1)N(CCCN1CCOCC1)C3=O (configuration not stated) 10.9%, CCN(CC)c1ccc2c(O)cc(=O)oc2c1 0.26%, C=CCn1c(C)nnc1SCC(=O)c1[nH]c(C)c(C(C)=O)c1C -0.26%, O=C(CSc1nnc(CNC(=O)c2ccco2)o1)Nc1nc2ccccc2s1 0.07%, Cc1occc1C(=O)NNC(=O)CN1C(=O)NC2(CCCCC2)C1=O 1% [at 50 µM, stronger effect = higher value], CN(C)C1=NC[C@H](Cc2ccccc2)N1CC1CCCC1 6.41%, Cc1ccccc1NC(=O)NCCCN1CCN(C)CC1 -0.845% [at 50 µM, stronger effect = higher value], CCN(CC)c1ccc(C(=C2C=CC(=[N+](CC)CC)C=C2)c2ccc(S(=O)(=O)O)cc2S(=O)(=O)[O-])cc1 -0.79% [at 50 µM, stronger effect = higher value], CC(=O)NC1=NN(C(C)=O)C(C)(c2cccnc2)S1 (configuration not stated) 0.35%, N=c1n(CCN2CCCCC2)c2ccccc2n1CC(O)c1ccc(Cl)c(Cl)c1 (configuration not stated) -4.43%, CCCOc1ccc(C2c3c(oc4ccccc4c3=O)C(=O)N2CCCN2CCOCC2)cc1 (configuration not stated) 3.1%, Cc1ccc(C(=O)N2CCN(S(C)(=O)=O)C2)cc1 3.27%
